A selection: hits, their analogues and other compounds. The true share with any hit is near 3.8%.
ERa coact pot = ER-alpha (human) coactivator binding potentiation; hit rate 1.3% among 86,000; AID 639; TR-FRET ERalpha-LBD/SRC-Cy5 coactivator binding, 2 h; 100 = basal binding, no effect; coactivator binding (% of control), % at 25.6 µM; in the data active = activity above about 200%;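 note: binding measured in presence of low estradiol as agonist stimulus; 0% = peptide alone without receptor and 100% = receptor with peptide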
ERb coact inh = ER-beta (human) coactivator binding inhibition. Q92731. TR-FRET ER-beta LBD / SRC1-Cy5 peptide binding; receptor agonist-loaded with 1 µM estradiol. inhibition, % at 25.6 µM. hit rate 1.3% among 86,000. AID 633;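 active = compounds whose percent inhibition of the receptor-coactivator binding signal exceeds about 50% in the single-dose screen, limit read from the data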;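 note: 0% = receptor plus peptide wells without compound and 100% = peptide-only wells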
MT1-MMP txn act = activates MT1-MMP transcription; activation factor at 10 µM; AID 750; HT1080 MT1-MMP promoter luciferase reporter, luminescence, overnight; stronger effect = higher value; hit rate 0.16% among 86,000;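 active = activation factor of at least 2 for MT1-MMP transcription at 10 µM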
ERa coact inh = ER-alpha (human) coactivator binding inhibition | AID 629 | P03372 | TR-FRET ER-alpha LBD / SRC-1 peptide, estradiol-bound | inhibition, % at 25.6 µM | hit rate 1.7% among 86,000; in the data active = inhibition above about 50%;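 note: 0% = receptor plus peptide control and 100% = peptide only without receptor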
Calb biofilm kill = kills Candida albicans biofilms; C. albicans biofilm + clotrimazole, Alamar Blue; inhibition, % at 6 µM; hit rate 0.14% among 85,000;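 active = inhibition above 20%; inactive = inhibition below 20%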;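 note: preformed 24 hr biofilms exposed to compound for 48 hr; 0% = biofilm without compound and 100% = blank killed by clotrimazole plus chlorhexidine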
Smad3 FoxH1 inh = Smad3 (human) transcription factor binding inhibition; P84022; TR-FRET Smad3/Dy647-FoxH1 peptide binding, europium anti-His; inhibition, % at 25 µM; hit rate 0.29% among 88,000; AID 630;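 active = compounds that reduce the energy-transfer binding signal between the protein and its labelled peptide by more than half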;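 note: 0% = Smad3 plus labelled peptide maximal FRET and 100% = peptide-only background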
Target sequence (P84022 whole entry, looked up): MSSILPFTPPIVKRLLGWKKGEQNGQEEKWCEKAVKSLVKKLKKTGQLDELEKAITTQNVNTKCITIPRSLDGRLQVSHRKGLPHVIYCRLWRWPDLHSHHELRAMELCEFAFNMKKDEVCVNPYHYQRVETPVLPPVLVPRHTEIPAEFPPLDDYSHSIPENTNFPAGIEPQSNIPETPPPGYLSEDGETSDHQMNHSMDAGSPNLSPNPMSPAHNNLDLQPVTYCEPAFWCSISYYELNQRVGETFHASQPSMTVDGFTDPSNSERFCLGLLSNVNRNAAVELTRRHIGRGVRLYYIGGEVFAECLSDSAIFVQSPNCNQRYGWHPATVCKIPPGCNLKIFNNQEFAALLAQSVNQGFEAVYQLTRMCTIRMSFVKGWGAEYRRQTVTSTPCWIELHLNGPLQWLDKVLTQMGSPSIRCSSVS
* marks the source's active call; other numbers are inactive results; x = no result shown; [ ] = another dose, or the depositor's remark.

SMILES	ERa coact pot	ERb coact inh	MT1-MMP txn act	ERa coact inh	Calb biofilm kill	Smad3 FoxH1 inh
Cc1cc(NC(=O)CSc2nc3c(sc4ccccc43)c(=O)n2CCc2ccccc2)n[nH]1	131	37	1	50*[fluorescence artefact?]	1	-191
O=C(Nc1nnc(-c2ccco2)s1)C1CCN(S(=O)(=O)c2ccc(Cl)cc2)CC1	410*[fluorescence artefact?]	8	1.1	11	6	0
COCCNC(=O)[C@H](C)/C=C/C(NC(=O)OCc1ccccc1)c1ccc(C(=O)OC)cc1 (some centres not stated)	x	x	1.1	x	x	x
COc1cc(/C=c2\sc3nc(-c4ccncc4)nn3c2=O)ccc1OC(C)=O	59	45	1.2	68*	4	84*[fluorescence artefact?]
Cc1cc(Cl)c(S(=O)(=O)N2CCN(c3ccccc3)CC2)cc1OCC(N)=O	86	-10	1	-29	4	11
Cn1c(N)c(C(=O)CSc2nc3ccccc3n2-c2ccccc2)c(=O)n(C)c1=O	231*[fluorescence artefact?]	38	1.2	48	-3	19
CCOC(=O)c1ccc(CC(=O)c2ccc(O)cc2O)o1	15	6	1.2	-1	10	4
COc1ccc(NC(=O)c2ccc3c(=O)n(Cc4ccco4)c(=S)[nH]c3c2)c(OC)c1	110	13	1	73*[fluorescence artefact?]	8	0
c1ccc(Cc2cc(-c3ccccc3)on2)cc1	83	-5	1.9	-5	1	6
COC(=O)c1ccccc1NC(=O)C12CC3CC(C1)CC(n1cnc(Cl)n1)(C3)C2	93	-4	1.1	-3	6	0
Cc1oc(C(=O)O)cc1COc1cccc2cccnc12	99	59*[fluorescence artefact?]	1.1	20	3	4
CCC(=O)Oc1ccc(/C(CC)=C(\CC)c2ccc(OC(=O)CC)cc2)cc1	376*	-1	1.1	-3	11	-9
CCOc1cc(N2CCOCC2)c(OCC)cc1NC(=O)COc1ncnc2ccc(Br)cc12	77	27	x	54*[fluorescence artefact?]	5	2
Cc1ccc2cc(C#N)c(N3CCN(C)CC3)nc2c1	98	1	1.1	-3	5	24
C[C@@H](C(=O)NCc1ccccn1)[C@@H]1C[C@@]1(C)[C@@H](NC(=O)OCc1ccccc1)c1ccccc1	x	x	1.1	x	x	x
C[C@]12CC[C@@H]3c4ccc(O)cc4[C@@H](O)C[C@H]3[C@@H]1CC[C@@H]2O	530*	12	1.1	0	2	-18
c1ccc2c(c1)oc1c(Nc3ccc4c(c3)OCO4)ncnc12	75	43	1.5	43	-4	7
Cn1c(COc2ccccc2)nnc1SCc1nc2ccccc2[nH]1	120	0	1.2	1	6	94*
COc1ccc(CN2C(=O)c3cccnc3C2Nc2cc(Cl)ccc2OC)cc1 (configuration not stated)	357*[fluorescence artefact?]	-9	1.1	-37	0	4
CN1CCN(c2ccccc2NC(=O)c2cc3ccccc3o2)CC1	113	15	1.3	-2	14	18
COC(=O)[C@@H]1C[C@@H]2CC[C@@H](O)C[C@@H]2N1CC1CCCCC1	x	x	1.9	x	x	x
Cc1cc(C(=O)CSc2nnc(-c3ccccc3F)o2)c(C)n1Cc1cccs1	309*	20	1	6	5	-1
O=C1c2ccccc2C(=O)N1c1ccc(Cc2ccc(N3C(=O)c4ccccc4C3=O)cc2)cc1	x	x	x	x	x	10
CCCCNC(=S)NNC(=O)c1nn(C)cc1Cl	92	-19	1.4	-3	7	-8
Cc1cc(N2CCC(C)CC2)nc(SCC(=O)c2ccccc2)n1	86	-6	1.4	-3	8	10
SMILES	ERa coact pot	ERb coact inh	MT1-MMP txn act	ERa coact inh	Calb biofilm kill	Smad3 FoxH1 inh
CCOc1c(C(N)=O)c(-c2ccccc2)c2c(=O)[nH]c3ccccc3n12	54	61*	0.8	82*[fluorescence artefact?]	3	3
COc1ccc(-c2nn(C)c(=O)c3ccccc23)cc1NC(=O)COc1ccc(C)cc1	487*[fluorescence artefact?]	16	1	11	6	-6
O=C(CSc1n[nH]c(-c2ccc(S(=O)(=O)N3CCCCC3)cc2)n1)Nc1nccs1	136	21	1.8	50*	-2	0
Cc1sc2nc(C(C)Nc3ccccc3N3CCOCC3)[nH]c(=O)c2c1C (configuration not stated)	254*	-5	1	-12	3	-3
O=C(NC1=NCCS1)c1ccc(-c2ccc(Cl)cc2)o1	83	9	1.4	6	4	-1
Cc1cccc(NC(=O)CSc2nc3ccccc3c3nc(CCc4c(C)n[nH]c4C)nn23)c1	31	45	1	67*[fluorescence artefact?]	7	10
Cc1cccc(OCC(=O)Nc2nonc2NC(=O)COc2cccc(C)c2)c1	144	52*[fluorescence artefact?]	1.2	72*[fluorescence artefact?]	5	2
O=c1oc2ccccc2c(Nc2ccc3ccccc3c2)c1[N+](=O)[O-]	54	18	1.2	71*[fluorescence artefact?]	8	9
O=C(N[C@]1(C(=O)O)C[C@H]1c1ccccc1)c1ccccc1	x	x	x	x	x	8
CCOC(=O)c1sc(NC(=O)CNC(=O)Cn2cnc3sc(C)c(C)c3c2=O)nc1C	226*	46	1.1	48	-4	-63
Cc1nnc(Sc2c(N)n(C)c(=O)n(C)c2=O)s1	104	-3	0.9	0	2	-3
COc1cccc(C(=O)Nc2cccc(C(=O)N3CCOCC3)c2)c1	101	4	1	6	3	7
COc1ccc(C(=O)n2nc(C)cc2Nc2ccccc2)cc1	96	11	2.1*	6	-2	6
O=C(Nc1cccnc1)c1cc(-c2cccs2)on1	115	4	1.4	8	1	1
CC(C)c1ccc(/C=C2/C=C(c3ccc4ccccc4c3)OC2=O)cc1	x	x	x	x	x	-9
Cc1nc(SCC(=O)NCCc2ccccc2)c2oc3ccccc3c2n1	264*[fluorescence artefact?]	7	1	26	5	24
CC(C)(CCc1nc2ccccc2[nH]1)C(=O)O	x	x	x	x	x	-6
N#Cc1nc(-c2ccc(OCc3ccc(Cl)cc3)cc2)oc1N1CCOCC1	278*[fluorescence artefact?]	25	1	50	7	-103
O=C1c2cc(S(=O)(=O)NCCCO)ccc2-c2ccc(S(=O)(=O)NCCCO)cc21	77	0	1.1	7	0	2
CCC(C)NC(=O)c1ccc(CS(=O)(=O)Cc2ccc(Cl)cc2)o1 (configuration not stated)	113	-16	1.2	-2	3	4
CN1CCc2nc(SCC(=O)Nc3ccc(F)cc3)c(C#N)cc2C1	38	49	1.5	83*	2	15
Cn1c(=O)cc(SCC(=O)NCC2CCCO2)c2ccc(Cl)cc21 (configuration not stated)	104	5	1	3	2	50*[fluorescence artefact?]
Cc1occc1C(=O)Nc1nccs1	85	5	1.1	-16	3	6
C[C@H]1CCCC2(CC[N+](C)(CCC[N+](C)(C)C)CC2)C1 (some centres not stated)	x	x	x	x	x	14
CCCS(=O)(=O)N1CCC(C(=O)NCCc2ccccc2)CC1	x	x	1.1	x	x	x
Cc1cc(C(F)(F)F)nn1CC(=O)N(C)C1CCCCC1	107	-4	1.2	-5	7	-11
Nc1c(C(=O)NCC2CCCO2)c2nc3ccccc3nc2n1/N=C/c1ccncc1 (configuration not stated)	314*[fluorescence artefact?]	0	1.1	-22	10	21
Cc1ccc(-c2cc(C(=O)NCCCn3ccnc3)c3cc(Br)ccc3n2)o1	69	49	0.9	88*[fluorescence artefact?]	1	12
